The values below come from PubChem BioAssay (NCI).

Common to all, as to experiment: NCI-60 one-dose screen, 48 h (100 = growth as untreated, 0 = no growth, -100 = all killed)
Common to all, as to conditions: 10 µM unless noted

Assay [1] relates to SK-MEL-2 melanoma.
In assay [2] the test system is EKVX NSCLC.
Assay [3] relates to SN12C renal.
Assay [4] has as its system UO-31 renal.
The subject of assay [5] is TK-10 renal.
The subject of assay [6] is ACHN renal.
Assay [7] deals with CAKI-1 renal.
The test system of assay [8] is A498 renal.
Assay [9] has as its system CCRF-CEM leukemia.
For assay [10], the system named is MOLT-4 leukemia.
Assay [11] deals with RPMI-8226 leukemia.
In assay [12] the test system is OVCAR-8 ovarian.
For assay [13], the system named is OVCAR-5 ovarian.
The test system of assay [14] is OVCAR-4 ovarian.
Assay [15] has as its system SK-OV-3 ovarian.
Assay [16] relates to IGROV1 ovarian.
For assay [17], the system named is OVCAR-3 ovarian.
Assay [18] has as its system HS 578T breast.
The test system of assay [19] is SR leukemia.
Assay [20] concerns NCI/ADR-RES ovarian.

The panel holds about 83,000 compounds, 20% with a hit somewhere; the sample as a whole holds those more often.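 Values shown are percent growth following 48 h exposure of cells in 96-well plates to a single concentration of compound; below 10 was considered active.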 Unmarked numbers belong to inactive results. Active and inactive are the calls of the source.

Take `COc1cccc(OC)c1C(=O)N[C@@H]1C(=O)N2[C@@H]1SC(C)(C)[C@@H]2C(=O)O`: the growth is 101% in assay [1]; 104% in assay [2]; 97.7% in assay [3]; 84.9% in assay [4]; 106% in assay [5]; 98.4% in assay [6]. The growth in assay [7] is 94.2%; in [8], 121%; in [9] it was 99.8%; in [10], 94.6%; in assay [11], 102%; in assay [12] it was 107%. Further, the growth in [13] is 110%; in [14], 104%; in assay [15], 99.5%; in assay [16] it was 99.6%; in assay [17], 119%; in assay [18] it was 114%.
For `c1ccc(OCc2nnc(-c3ccc(Oc4ccccc4)cc3)o2)cc1`, the growth in [1] was 91.4%; in assay [2], 96.6%; in [3], 99%; in [4] it was 81.7%; in [5], 103%; in assay [6], 92.9%. The growth in assay [7] is 97.1%; in assay [8], 111%; in assay [9], 96.7%; in [10], 87.6%; in assay [19] it was 85.8%; in assay [12], 99.1%. Moreover, the growth was 104% in assay [13]; 98.7% in assay [14]; 96.9% in [15]; 98.3% in assay [17]; 99% in assay [18]; 96.9% in [20].
On to `CN1CCN(Cc2ccc(NC(=O)c3ccc(C(C)(C)C)c(C#Cc4cnc5cccnn45)c3)cc2C(F)(F)F)CC1`, for which the growth was 33.7% in assay [1]; -32.8% (active) in assay [2]; -67.4% (active) in assay [3]; -47% (active) in assay [4]; -93.8% (active) in [5]; -75.2% (active) in assay [6]. Besides, the growth in assay [7] was -45.1% (active); in assay [8], 75.5%; in [9], -36.7% (active); in assay [10], -57% (active); in assay [19], -49.7% (active); in [12], -30.4% (active). Also, the growth in assay [13] is -25.4% (active); in assay [17] it was -68.5% (active); in assay [18], -24.8% (active); in assay [20], -43.5% (active).
Consider `C=CCc1cc(C)ccc1NC(C(=O)NCC(=O)OC)c1ccccc1` (configuration not stated), for which the growth in [1] was 96.4%; in assay [2], 93.9%; in assay [3] it was 91.4%; in [4], 80.6%; in assay [5], 106%; in [6], 98.5%. Also, the growth in assay [7] was 88.1%; in assay [8], 94.6%; in [9] it was 105%; in assay [10] it was 97.1%; in assay [19], 95%; in assay [12], 100%. Further, the growth in [13] is 86.7%; in [15], 91.2%; in assay [17] it was 105%; in assay [18], 106%; in [20], 92.7%.
For the compound `COc1ccc(N)c(N)c1`, the growth is 121% in assay [1]; 105% in assay [2]; 100% in [3]; 75.3% in assay [4]; 113% in assay [5]; 97.3% in assay [6]. For the same compound, the growth in [7] was 94.4%; in assay [8] it was 95.1%; in assay [9], 83.1%; in [10], 96.2%; in [19], 121%; in assay [12] it was 108%. The growth is 110% in [13]; 103% in assay [14]; 107% in assay [16]; 125% in [17]; 110% in assay [18].
For the compound `COc1cc2cc(Oc3ccc(NC(=O)Nc4ccc(F)c(C(F)(F)F)c4)cc3)c(C)nc2cc1OCCN1CCOCC1`, the growth is 14.8% in assay [1]; 16.2% in assay [2]; 11.6% in assay [3]; 30.1% in assay [4]; 35.1% in [5]; 9.37% (active) in [6]. The growth in assay [7] is 25.8%; in [8] it was 38.7%; in assay [9], 5.44% (active); in assay [10], 0.0203% (active); in assay [19] it was -15.2% (active); in [12] it was 13.8%. Also, the growth in assay [13] was 66.9%; in [14], 27.3%; in assay [16] it was 32.7%; in [17], 13%; in assay [18], 65.8%; in assay [20] it was 12%.
`CCCCCCCCCCCCCCCCCC1OCC(COC(=O)O[C@]2(CC)C(=O)OCc3c2cc2n(c3=O)Cc3cc4ccccc4nc3-2)O1` (some centres not stated): the growth was 116% in [1]; 92.4% in assay [2]; 49% in [3]; 73.1% in assay [4]; 95.5% in assay [5]; 62.9% in assay [6]. Besides, the growth in assay [7] is 65.7%; in assay [8], 88.6%; in assay [9], 29.2%; in [10], 43.3%; in [19], 8.38% (active); in assay [12], 70.2%. Moreover, the growth in assay [13] is 95.6%; in assay [15] it was 83.9%; in [16], 81.5%; in assay [17], 94.5%; in assay [18] it was 99.5%; in [20] it was 66.6%.
